These results are taken from the supplement of paper PMC10941209.

The test system of the test is HFF. The experiment in a line: cell viability relative to DMSO control; higher = less cytotoxic. Particulars: 1 µM; 72 h. Here is the method: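 Single-dose cytotoxicity screen of the MMV Pandemic Response Box at 1 uM on human foreskin fibroblasts (HFF), 72 h at 37 C. Viability measured by MTT (OD 550 nm) and normalised to the DMSO control (% survival).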

For orientation: cell viability means a read-out of living cells in per cent, often relative to untreated cells. `Nc1nc(C(F)(F)F)cc2c1[nH]c(=O)n2Cc1ccccc1` came in with a cell viability of 65%.

As to `COc1ccc(C2CNC(=O)C2)cc1OC1CCCC1` (stereo not given), the cell viability came to 69.5%. Molecule `OCCCCn1cnc2c(O)nc(NCc3ccc(Cl)c(Cl)c3)nc21` showed a cell viability of 62.2%.

`Fc1ccc2c(/C=C/c3cccnc3)c[nH]c2c1` registered a cell viability of 63.2%. To `Nc1nnnn1CCOc1c2[nH]c3ccc(Cl)cc3c2cc2c1[nH]c1ccc(Cl)cc12` belongs 65.4%.

Turning to `CC(C)(C)NC(=O)N[C@H](C(=O)N1C[C@H]2[C@@H]([C@H]1C(=O)NC(CC1CCC1)C(=O)C(N)=O)C2(C)C)C(C)(C)C` (stereo not given in full), the cell viability stood at 63.4%. To `Cc1cc(Nc2ccc(F)cc2)nc(SCc2nc3ccccc3[nH]2)n1` belongs 66%.

With `O=C(O)C[C@H]1CC[C@H](c2ccc(-c3ccc(Nc4ccc(C(F)(F)F)nc4)cn3)cc2)CC1`, the cell viability amounted to 67.6%. As to `COc1ccccc1NC(=O)c1ccccc1Sc1ccc([N+](=O)[O-])cc1`, the cell viability is 55.7%.

`O=c1cc(Nc2ccc3ccccc3c2)[nH]c(=O)[nH]1` returned a cell viability of 65.6%. The molecule `CCOc1ccc(/C=N/NC(=O)C2CC2c2ccc(C(C)(C)C)cc2)cc1OCC` (stereo not given) showed a cell viability of 57.3%. Turning to `C[C@H](NC(=O)C(=O)Nc1ccccc1C(C)(C)C)C(=O)N[C@@H](CC(=O)O)C(=O)COc1c(F)c(F)cc(F)c1F`, the cell viability was 55.9%. For `N#Cc1cc([N+](=O)[O-])ccc1Oc1ccccc1Cl`, the cell viability is 72.5%. With `CCCCc1ccc(-c2nc(C)c(C(=O)OC)s2)cc1` the figure was 63.9%; with `CC(C)(C)c1cc(C(=O)/C(C#N)=N/Nc2cccc(Cl)c2)no1`, 53%. In turn, `OC(Cn1cncn1)(Cn1cncn1)c1ccc(F)cc1F` had a cell viability of 66.7%. To `COc1ccc(CNC(=O)C2CCN([C@H](C)c3cccc4ccccc34)CC2)cc1` belongs 62.6%. Regarding `O=C(O)CSc1cc(NS(=O)(=O)c2cccc3cccnc23)c2ccccc2c1O`, the cell viability is 59.6%. With `O=C(/C(=C/c1ccc(Cl)cc1Cl)n1ccnc1)c1ccc(Cl)cc1` the figure was 74.8%; with `COC(=O)Nc1nc2c(C)cccc2[nH]1`, 69.3%. For the molecule `OCCC#Cc1nc(-c2ccc(F)cc2)c(-c2ccncc2)n1CCCc1ccccc1`, the cell viability was 81.7%. `CCc1ccccc1OCCN1CCCCCC1` displayed a cell viability of 55.1%. To `O=C(O)/C=C/C=C/c1cccc(Oc2cc(Cl)cc(Cl)c2)c1` belongs 63.3%; to `CC(=O)Nc1cc(NS(=O)(=O)c2ccc(Cl)cc2)cc2c(Cl)[nH]nc12`, 67.2%. Take `CCCCSc1nc(N)c2[nH]c(=O)c(=O)n(Cc3ccccc3)c2n1`: the cell viability was 67.5%. With `CCc1ccc(C2CC(C(F)(F)F)n3ncc(C(=O)NCc4ccc(OC)cc4)c3N2)cc1` (stereo not given) the figure was 76.2%; with `Cn1c2ccccc2c(=O)c2c(O)cccc21`, 65.8%; with `O=C(NC1CCCc2c1[nH]c1ccc(Cl)cc21)c1ccccn1` (stereo not given), 67.4%. `Cc1[nH]c2ccccc2c1CC(=O)N[C@@H](Cc1ccccc1)C(=O)N(C)c1ccccc1` gave a cell viability of 69.6%. Consider `O=C1[C@H](CC[C@H](O)c2ccc(F)cc2)[C@@H](c2ccc(O)cc2)N1c1ccc(F)cc1`, for which the cell viability turned out to be 73%. Turning to `CC(C)n1cnc2c(NCc3ccccc3)nc(NCc3ccccc3)nc21`, the cell viability stood at 65.3%. The molecule `NC1C2CC3CC(C2)CC1C3` (stereo not given) displayed a cell viability of 66.1%. The molecule `COc1cc(Cc2cc(N)nc(N)n2)cc(OC)c1OC` registered a cell viability of 65.1%. The molecule `NC(=O)c1nccn([C@@H]2O[C@H](CO)[C@@H](O)[C@H]2O)c1=O` came in with a cell viability of 72.5%. The molecule `O=C(O)c1sccc1S(=O)(=O)n1ccc2cc(Br)ccc21` registered a cell viability of 65.1%. With `O=P(O)(O)C(CCCc1cccc(Oc2ccccc2)c1)S(=O)(=O)O` (stereo not given) the figure was 74.4%; with `FC(F)(F)Oc1ccc(Nc2ccc3cccc(Cl)c3n2)cc1`, 56.3%; with `COc1cc(C2C3=C(CC(C)(C)CC3=O)Nc3ccccc3N2C(C)=O)ccc1OCc1ccccc1` (stereo not given), 67.1%. With `C=C(C)[C@@H]1CC[C@]2(C(=O)O)CC[C@]3(C)[C@H](CC[C@@H]4[C@@]5(C)CC[C@H](O)C(C)(C)[C@@H]5CC[C@]43C)[C@@H]12` the figure was 69.3%; with `Cc1oncc1C(=O)Nc1ccc(C(F)(F)F)cc1`, 65.7%; with `COc1cc(C)c2c(Oc3cccc(C(F)(F)F)c3)c(OC)cc(NC(C)CCCN)c2n1` (stereo not given), 61.2%. With `COc1ccc(-n2cnc3cc(NCc4ccco4)ccc32)cc1` the figure was 52%. Turning to `Nc1cnn(C2OC(CO)C(O)C2O)c(=O)n1` (stereo not given), the cell viability is 63.5%. With `NC[C@H]1OB(O)c2c(OCCCO)cccc21` the figure was 69.9%; with `O=C(c1ccccc1)N1CCN(c2ccccc2NC(=O)C(Cl)(Cl)Cl)CC1`, 65%; with `Nc1nc(N)c2c(Sc3ccccc3)cccc2n1`, 68.7%.

`Clc1cccc(-c2nnc(-c3ccccc3)o2)c1` showed a cell viability of 64.1%.

Regarding `Nc1nc(F)nc2c1ncn2[C@H]1O[C@@H](CO)[C@H](O)[C@@H]1O`, the cell viability was 65%.

Take `CO[C@@]1(NC(=O)Cc2cccs2)C(=O)N2C(C(=O)O)=C(COC(N)=O)CS[C@@H]21`: the cell viability was 63.7%. To `O=C1CCC(N2C(=O)c3ccccc3C2=O)C(=O)N1` (stereo not given) belongs 59%; to `Cn1cncc1[C@@](N)(c1ccc(Cl)cc1)c1ccc2c(c1)c(-c1cccc(Cl)c1)cc(=O)n2C`, 61.1%; to `Nc1nc(=O)c(Br)c(-c2ccccc2)[nH]1`, 64.9%.

As for `C=C[C@]1(C)C[C@@H](OC(=O)CS[C@@H]2C[C@H]3CC[C@@H](C2)N3C)[C@]2(C)[C@H](C)CC[C@]3(CCC(=O)[C@H]32)[C@@H](C)[C@@H]1O`, the cell viability is 72.2%. To `C[C@@H](c1nc(-c2ccc(C#N)cc2)cs1)[C@](O)(Cn1cncn1)c1ccc(F)cc1F` belongs 62.9%; to `CC(C)Nc1ncnc2c1cnn2-c1ccc(Cl)cc1`, 71.9%. To `CC(=O)O[C@H]1C[C@@]2(C)[C@@H](C[C@@H](O)[C@H]3[C@@]4(C)CC[C@@H](O)[C@@H](C)[C@@H]4CC[C@@]32C)/C1=C(\CCC=C(C)C)C(=O)O` belongs 63.5%; to `Cc1ccc(C)c(OCCCCCCN2C[C@H](O)[C@@H](O)[C@H](O)[C@H]2CO)c1`, 64.6%; to `Cc1cc(C)n2nc(C(=O)NS(=O)(=O)c3c(C)cccc3OC(F)(F)F)nc2n1`, 72.2%. To `CCOC(=O)N1CCN(c2ccc(Cl)cc2)CC1` belongs 64%; to `CN(Cc1ccc(C(C)(C)C)cc1)Cc1cccc2ccccc12`, 62.8%. Molecule `O=C(Nc1ccc(Cl)c(C(F)(F)F)c1)C(CCCl)C(=O)Nc1ccc(Cl)c(C(F)(F)F)c1` gave a cell viability of 79%. In the case of `CC(Cc1ccccc1)C(=O)Nc1ccc(Cl)cc1C(=O)O` (stereo not given), the cell viability is 65%. On to `Cc1ccc(N2CCC(CCOc3ccc(S(C)(=O)=O)cc3)CC2)nn1`, for which the cell viability is 68.1%. To `COc1cc(C(C(=O)NC2CCCCC2)N(C(=O)Cc2c[nH]c3ccccc23)c2ccc(C(C)C)cc2)cc(OC)c1OC` (stereo not given) belongs 66.3%; to `Oc1c(C(Nc2nc3ccccc3s2)c2ccc(OC(F)F)cc2)ccc2cccnc12` (stereo not given), 57.5%.
